High-throughput results as filed in PubChem BioAssay.
pPAFAH inh: pPAFAH (human) enzyme inhibition. Q13093. recombinant pPAFAH, FP-rhodamine probe fluorescence polarization. inhibition, % at 3.39 µM. 1.5% of 330,000 active. AID 463082;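 active means inhibition above the mean inhibition across the screen plus 3 SD, cut at about 25% in these data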;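 further: inhibitors block binding of the rhodamine activity-based probe so polarization drops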
Target sequence (Q13093 whole entry, looked up): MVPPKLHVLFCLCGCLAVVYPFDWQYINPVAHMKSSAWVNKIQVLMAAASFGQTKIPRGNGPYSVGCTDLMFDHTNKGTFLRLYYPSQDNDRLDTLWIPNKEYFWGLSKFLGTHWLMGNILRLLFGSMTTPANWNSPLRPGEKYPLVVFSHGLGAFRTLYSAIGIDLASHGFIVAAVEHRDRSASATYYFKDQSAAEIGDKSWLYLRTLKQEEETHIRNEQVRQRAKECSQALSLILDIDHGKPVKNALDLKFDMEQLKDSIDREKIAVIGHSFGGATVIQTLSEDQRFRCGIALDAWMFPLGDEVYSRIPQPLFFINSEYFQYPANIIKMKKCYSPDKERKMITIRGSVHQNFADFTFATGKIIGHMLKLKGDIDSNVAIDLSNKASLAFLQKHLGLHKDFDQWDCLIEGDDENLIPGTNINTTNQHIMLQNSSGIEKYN
PAFAH1B2 inh: blocks human PAF acetylhydrolase 1b catalytic subunit 2; P68402; recombinant PAFAH1B2, FP-rhodamine activity probe, fluorescence polarization; inhibition, % at 3.39 µM; 1.2% of 340,000 active;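 active means inhibition above the mean of all tested compounds plus 3 SD, cut at about 24% in these data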
CTSL1 counter: blocks F. hepatica cathepsin L1 in PFM18AAP counter-screen. inhibition, % at 5.96 µM. AID 1906. recombinant F. hepatica cathepsin L1, Z-Leu-Arg-MCA fluorescence. 0.49% of 300,000 active;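 active means inhibition above the mean of all tested compounds plus 3 SD, set per screening campaign, cut at about 17% in these data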
PAFAH1B3 inh: PAFAH1B3 (human) inhibition. inhibition, % at 3.39 µM. 0.28% of 340,000 active. Q15102. recombinant PAFAH1B3, FP-rhodamine probe, fluorescence polarization. AID 492972;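 active means inhibition above the screen-wide average of all tested compounds plus 3 SD, cut at about 25% in these data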
Target sequence (Q15102 whole entry, looked up): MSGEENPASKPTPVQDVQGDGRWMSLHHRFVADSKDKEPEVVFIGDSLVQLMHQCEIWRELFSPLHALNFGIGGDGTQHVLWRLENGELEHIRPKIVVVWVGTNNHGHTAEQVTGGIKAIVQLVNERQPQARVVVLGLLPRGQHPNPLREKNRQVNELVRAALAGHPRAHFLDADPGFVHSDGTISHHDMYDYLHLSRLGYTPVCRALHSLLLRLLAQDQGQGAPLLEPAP
PP5 inh: inhibitors of human protein phosphatase 5 (PP5); P53041; purified PP5c, OMFP substrate fluorescence; inhibition, % at 6.7 µM; 0.18% of 320,000 active;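 active means inhibition above the campaign's mean inhibition across all tested compounds plus 3 SD, cut at about 9.5% in these data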
PAFAH2 FP inh: PAFAH2 (human) inhibition. 0.99% of 340,000 active. Q99487. recombinant PAFAH2, FP-rhodamine activity probe, fluorescence polarization. inhibition, % at 3.39 µM;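 active means inhibition above the mean over all tested compounds plus 3 SD, cut at about 30% in these data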;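 further: inhibitors block probe labeling of enzyme so polarization drops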
Large screens that a line does not name were inactive. This is a sample that favours compounds with a hit; in the whole collection about 3% have one here.

Cc1cc(C)cc(NC(=O)Nc2ccc3c(c2)N(C)C(=O)CS3)c1	none
COc1ccc(N2CCN(c3ncnc4scc(-c5ccccc5)c34)CC2)cc1	pPAFAH inh 32
N#CCC(=O)Nc1ccc(C(=O)N2CCN(c3ccccn3)CC2)cc1	none
CCn1c(SCC(=O)Nc2cccc(S(=O)(=O)N(C)c3ccccc3)c2)nnc1C1CC1	none (no result: CTSL1 counter)
CC(C)OC(=O)CN1C(=O)S/C(=C/c2ccc(N3CCCCC3)o2)C1=O	CTSL1 counter 17
CCOc1ccc(NC(=O)c2ccc(N3CC4CC(C3)c3cccc(=O)n3C4)c(NC(=O)c3cccnc3)c2)cc1 (configuration not stated)	none
Cc1ccc(N/N=C/c2c(O)cc(C)oc2=O)cc1	none
CC(=O)N1CCOc2ccc(S(=O)(=O)NCc3ccc(C)cc3)cc21	PAFAH1B2 inh 33.7
O=C(Cn1cnc2ccccc21)OCC(=O)N1CCCCC1	none (no result: CTSL1 counter, PP5 inh)
O=C(CCSc1ccccn1)c1ccccc1	CTSL1 counter 19.1
CC1=CC2=NC(=O)/C(=C\c3ccc(-c4cccc(Cl)c4)o3)C(=N)N2O1	none
Cc1ccc(CNS(=O)(=O)c2ccc(Br)s2)cc1	PAFAH1B2 inh 25.1
NC(=O)C1CCN(c2nc(-c3cccc(Cl)c3)cs2)CC1	pPAFAH inh 33 (no result: CTSL1 counter, PP5 inh)
Cc1ccc([C@@H]2CC=C(C(=O)O)CN2S(=O)(=O)c2ccc(C)cc2)cc1	PAFAH1B2 inh 28.6
O=C1/C(=C/C=C/c2ccccc2)Oc2c1ccc(O)c2CN1CCN(CCO)CC1	none
CCN(CC(=O)Nc1ccc(OC)cc1)C(=O)c1ccc2[nH]c3c(c2c1)CC(C)CC3 (configuration not stated)	PAFAH1B2 inh 27 (no result: CTSL1 counter)
CSCCC(NS(=O)(=O)c1ccc(Cl)cc1)C(=O)OCc1cccc(Cl)c1 (configuration not stated)	PAFAH1B2 inh 33
CCCCC1(C(=O)OCC)CC(CSC(=N)N)OC1=O (configuration not stated)	none
N#C/C(=C\c1ccc(OCc2ccc(C(=O)O)cc2)cc1)C(=O)NCc1ccccc1	none
O=C(O)Cc1cccc(=O)c(O)c1C(=O)O	none (no result: pPAFAH inh, CTSL1 counter, PP5 inh)
N#Cc1c(-c2ccncc2)c2c([nH]c1=S)CCCC2	none
Cc1cccc(N=Cc2cc3c(cc2[N+](=O)[O-])OCO3)c1	pPAFAH inh 27.8
N#CN(CC(N)=O)c1nc(N2CCCCC2)nc(N2CCCCC2)n1	CTSL1 counter 25.3
CCc1cc(=O)oc2c3c(cc(OCC(=O)NCCCC(=O)O)c12)OC(C)(C)CC3	pPAFAH inh 31.7, PAFAH2 FP inh 38.9
Cc1ccc(-n2nc(C(=O)N3CCOCC3)cc2-c2ccc(Cl)cc2)cc1	none
O=C(NCc1ccccc1Cl)C1CCCN1C(=O)Nc1ccccc1 (configuration not stated)	none
C=CCn1c(SC2CCOC2=O)nc2sc(CC)cc2c1=O (configuration not stated)	pPAFAH inh 27
COc1ccc(C(=O)OCc2ccc(C)cc2)cc1S(=O)(=O)N1CCOCC1	none (no result: CTSL1 counter)
O=C(NCCO)/C(=C\c1cccs1)NC(=O)c1cccs1	CTSL1 counter 18.1
Cc1ccccc1C(=O)N/N=C/c1ccc([N+](=O)[O-])s1	none
CCOc1ccc(-c2cc(C(=O)NCCCN3CCCC3)c3ccccc3n2)cc1	none
Cc1nnc2sc(SCC(=O)N3CCC(C)CC3)nn2c1=O	CTSL1 counter 47
CC(=O)O[C@H]1CC(C)(C)C(=C=C/C(C)=C/C=C/C(C)=C/C=C/C=C(C)/C=C/C=C(\C)C(=O)C[C@@]23O[C@]2(C)C[C@@H](O)CC3(C)C)[C@](C)(O)C1	CTSL1 counter 34 (no result: PAFAH1B2 inh, PAFAH1B3 inh, PAFAH2 FP inh)
Cc1cccc2cc(/C=N/Nc3ccc(C(=O)O)cc3)c(Cl)nc12	pPAFAH inh 28.4
O=C(C1=NNCC1c1ccccc1)C1OC1c1ccccc1 (configuration not stated)	none
O=C1CC/C=C\C[C@@H](CC(=O)N(CCO)Cc2ccccc2)C(=O)N2CCC[C@H]2CO1	none (no result: CTSL1 counter, PP5 inh)
O=C1CCC/C=C\C[C@@H](CC(=O)N(CCO)Cc2ccccc2)C(=O)N2CCC[C@H]2CO1	none (no result: CTSL1 counter, PP5 inh)
Cc1cc(C)nc(NC(=O)/C=C/c2ccc(Cl)cc2Cl)c1	CTSL1 counter 19.1
OCC[C@@H]1C[C@H](O)[C@@H](O)[C@]2(OCCc3ccccc32)O1	none
Cc1cccc(N2CSC3=C(C#N)C(c4ccc(C)o4)CC(=O)N3C2)c1 (configuration not stated)	pPAFAH inh 47.2 (no result: PAFAH1B2 inh, PAFAH1B3 inh, PAFAH2 FP inh)
Nc1c(-c2cccc(Cl)c2)cnn1-c1ccccc1	none
O=C(CC1CCCC1)Nc1ccc(Br)cc1	none
Cc1ccc(S(=O)(=O)N2[C@@H](c3ccccc3)C(C(=O)O)=CC[C@H]2c2cccs2)cc1	PAFAH1B2 inh 25.4
Cc1ccc(S(=O)(=O)NCC(=O)OC(C)C(=O)NC(=O)NC2CCCCC2)cc1C (configuration not stated)	none (no result: CTSL1 counter)
COc1ccc(OC)c(C2CC(=O)N3CN(c4ccccc4)CSC3=C2C#N)c1 (configuration not stated)	none
COC/C=C/C1=CC2=CC(=O)C(C)(OC(=O)c3cnc4ccccc4n3)C(=O)C2=CO1 (configuration not stated)	pPAFAH inh 55 (no result: PAFAH1B2 inh, PAFAH1B3 inh, PAFAH2 FP inh)
O=C(COC(=O)CCC1CCCCC1)Nc1ccc(OC(F)F)cc1	pPAFAH inh 26
CCOc1ccc(CN(C)C(=O)c2cccc(S(=O)(=O)N3CCCC3)c2)cc1OC	none (no result: CTSL1 counter)
CCc1ccc(OC)c(S(=O)(=O)Nc2ccc(Cc3ccncc3)cc2)c1	pPAFAH inh 26.4
CC(NC(=O)c1cc2cc(Br)ccc2oc1=N)c1ccccc1 (configuration not stated)	PAFAH1B2 inh 37
COc1ccc(NC(=O)COC(=O)c2ccc(F)cc2F)cc1	none
Oc1ccc(/C=N/N2CCN(C3c4ccccc4-c4ccccc43)CC2)cc1O	pPAFAH inh 33
CCOCC(O)CSCc1ccc(Cl)cc1 (configuration not stated)	PAFAH1B2 inh 25.6
CCCC(C)C(=O)Nc1nc(C)c(-c2csc(Nc3cc(OC)ccc3OC)n2)s1 (configuration not stated)	pPAFAH inh 28.5
CCCn1nnc(NC(=S)NC(=O)/C=C/c2ccco2)n1	pPAFAH inh 26.3
CCSc1nnc(NC(=O)CCNC(=O)c2ccccc2Cl)s1	none (no result: CTSL1 counter, PP5 inh)
C=CCCC(=O)Nc1nc(C)c(-c2csc(Nc3cc(OC)ccc3OC)n2)s1	pPAFAH inh 33.6
COc1cccc(CN(C)C(=O)c2csc3c2CCCC3)c1OC	CTSL1 counter 18.5
COC/C=C/C1=CC2=CC(=O)C(C)(OC(=O)c3cnc4ccccc4n3)C(=O)C2=CN1C(CO)CO (configuration not stated)	none
COc1ccc(NC(=O)CN(C)C(=O)CNC(=O)c2ccc3c(c2)OCO3)cc1	none
COc1ccc(NC(=O)COC(=O)C23CC4CC(CC(O)(C4)C2)C3)cc1Cl	none (no result: CTSL1 counter, PP5 inh)
CN(C)C(CNC(=O)c1cccc(S(=O)(=O)N2CCN(c3ccc(F)cc3)CC2)c1)c1ccccc1 (configuration not stated)	none (no result: pPAFAH inh, CTSL1 counter, PP5 inh)
O=S(=O)(NCc1ccccc1)c1ccc(Cl)cc1	none
CC1=CC(C)(C)NC(=S)N1c1ccccc1C	none
Cc1ccc(Nc2ccc(C(N)=O)cc2[N+](=O)[O-])cc1C	none
